Data: PubChem BioAssay (EPA / NIEHS)
The source made the active and inactive calls. How the source made its calls: active means hit-call score of the fitted dose curve at least 0.9, where 1 is the maximum; inactive means score below 0.9.

These compounds were tested against Aryl hydrocarbon receptor (Homo sapiens) (UniProt P35869) (assay: ATG_Ahr_CIS: Attagene CIS-FACTORIAL HepG2 Assay for human Aryl Hydrocarbon Receptor (Ahr) (AID 2282930)). Settings: HepG2 AhR cis-factorial reporter transcription; actives raise or lower the signal.
Experimental: ATG_CIS is a cell-based, multiplexed-readout assay that uses HepG2, a human liver cell line, with measurements taken at 24 hours after chemical dosing in a 24-well plate.ATG_Ahr_CIS is one of 52 assay component(s) measured or calculated from the ATG_CIS assay. It is designed to make measurements of mRNA induction, a form of inducible reporter, as detected with fluorescence intensity signals by Reverse transcription polymerase chain reaction (RT-PCR) and Capillary electrophoresis technology.Data from the assay component ATG_Ahr_CIS was analyzed into 1 assay endpoint. This assay endpoint, ATG_Ahr_CIS, was analyzed with bidirectional fitting relative to DMSO as the negative control and baseline of activity. Using a type of inducible reporter, measures of mRNA for gain or loss-of-signal activity can be used to understand the reporter gene at the transcription factor-level as they relate to the gene AHR. Furthermore, this assay endpoint can be referred to as a primary readout, because this assay has produced multiple assay endpoints where this one serves a reporter gene function. To generalize the intended target to other relatable targets, this assay endpoint is annotated to the dna binding intended target family, where the subfamily is basic helix-loop-helix protein.
Human liver HepG2 cells are transiently transfected with multiple reporter transcription units (MRTUs) in 6-well plates using FuGene 6 reagent (Roche; 3 ml FuGene/1 mg DNA). The MRTU constructs are regulated by a cis-regulating element (promoter). […] A major difference between the CIS and TRANS system is that in CIS activities of endogenous TFs are measured, whereas the TRANS assay evaluates changes in activities of exogenous, chimeric NR-Gal4 proteins. […] At the end of 24 hour incubation, total RNA was isolated using TriZol reagent (Invitrogen). The isolated RNA is then reverse-transcribed using oligo(dT) primer and Mo-MLV reverse transcriptase (Invitrogen) with DNAse I (Ambion) treatment for 30 min. The one-tenth of the produced cDNA was amplified by PCR using Taq DNA polymerase (Invitrogen) and two reporter sequence-specific primers. The PCR products were fluorescently labeled by primer extension with 6-arboxyfluorescein (6-FAM) 5'-labeled reporter sequence-specific primer (2 min at 95 C, 20 s at 68 C and 10 min at 72 C) and these products were digested with 5U of HpaI (New England Biolabs) for 2h at 37 C. […] The raw capillary electrophoresis data was processed using Attagraph software (Attagene).

Chain of Aryl hydrocarbon receptor (Homo sapiens) (P35869 whole entry, looked up): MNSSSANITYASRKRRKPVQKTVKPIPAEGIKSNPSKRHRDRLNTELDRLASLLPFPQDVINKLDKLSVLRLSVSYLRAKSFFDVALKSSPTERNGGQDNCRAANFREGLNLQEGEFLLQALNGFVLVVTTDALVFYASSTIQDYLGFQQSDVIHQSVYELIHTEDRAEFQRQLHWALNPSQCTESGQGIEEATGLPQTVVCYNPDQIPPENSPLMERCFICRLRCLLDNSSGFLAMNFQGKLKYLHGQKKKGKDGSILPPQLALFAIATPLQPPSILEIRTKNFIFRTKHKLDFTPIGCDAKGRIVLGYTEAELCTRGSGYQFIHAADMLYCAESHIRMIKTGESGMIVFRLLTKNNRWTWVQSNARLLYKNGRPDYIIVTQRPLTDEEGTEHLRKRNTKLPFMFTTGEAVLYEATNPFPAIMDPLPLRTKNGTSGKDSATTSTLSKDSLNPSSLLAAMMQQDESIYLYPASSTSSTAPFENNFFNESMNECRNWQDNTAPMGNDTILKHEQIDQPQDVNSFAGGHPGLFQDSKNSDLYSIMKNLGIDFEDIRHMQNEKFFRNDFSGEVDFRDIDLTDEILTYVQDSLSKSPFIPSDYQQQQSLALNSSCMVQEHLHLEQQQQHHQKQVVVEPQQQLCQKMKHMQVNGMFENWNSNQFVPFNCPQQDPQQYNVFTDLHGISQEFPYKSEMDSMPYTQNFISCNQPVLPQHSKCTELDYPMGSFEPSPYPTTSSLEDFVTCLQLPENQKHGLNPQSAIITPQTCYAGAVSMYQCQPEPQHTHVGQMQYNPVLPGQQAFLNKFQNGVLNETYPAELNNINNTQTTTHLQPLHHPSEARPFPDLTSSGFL

| Compound | AC50 | outcome |
| --- | --- | --- |
| CN(C)c1ccc2nc3ccc(=[N+](C)C)cc-3sc2c1 | 5.2 µM (active) | – |
| CCCCC(C=O)CC (stereo not given) | – | inactive |
| CC12CCC(CC1)C(C)(C)O2 | – | inactive |
| Cc1ccc(C)c(OCCCC(C)(C)C(=O)O)c1 | – | inactive |
| CC(C)OC(=O)c1ccccc1 | – | inactive |
| CC1OC(=O)C(C)OC1=O (stereo not given) | – | inactive |
| CC1(C)CCC[C@]2(C)[C@H]3CC(=O)O[C@]3(C)CC[C@@H]12 | – | inactive |
| CC1=CCC(C(C)C)C=C1 (stereo not given) | – | inactive |
| Cc1cccc(C(C)(C)C)c1O | – | inactive |
| COC(=O)c1ccccc1C | – | inactive |
| c1ccc2cnccc2c1 | 61.1 µM (active) | – |
| C=CC(=O)NCOCCCC | – | inactive |
| Oc1ccc(-c2ccccc2)c(Cl)c1 | – | inactive |
| CCCCOCCOCCOC(C)=O | – | inactive |
| N#Cc1ccc(C(c2ccc(C#N)cc2)n2cncn2)cc1 | – | inactive |
| [Cl][Sc]([Cl])[Cl] | 0.188 µM (active) | – |
| CC(=O)C(C)C | – | inactive |
| Cc1ccc([N+](=O)[O-])cc1N | 1.51 µM (active) | – |
| Cc1ccc2c(c1)CCCN2 | 20.2 µM (active) | – |
| O=C(OCc1ccccc1)c1ccc(O)cc1 | – | inactive |

| Compound | AC50 | outcome |
| --- | --- | --- |
| C=CCNCC=C | – | inactive |
| CCCC(C)C(=O)OCC (stereo not given) | – | inactive |
| CC(=O)OC(C)c1ccccc1 (stereo not given) | – | inactive |
| CCCCCCCCCCCC(=O)OCC | – | inactive |
| Nc1ccnc(=O)[nH]1 | – | inactive |
| Cn1ccnc1 | – | inactive |
| CC(C)(c1ccccc1)c1ccc(Nc2ccc(C(C)(C)c3ccccc3)cc2)cc1 | – | inactive |
| COc1cc(O)c(C(=O)c2ccccc2)cc1S(=O)(=O)O | – | inactive |
| CCCCCCCO | – | inactive |
| CCCCCCCCCCCC(C)=O | – | inactive |
| O=C(O)CCC(=O)O | – | inactive |
| Clc1cc(Cl)c(Cl)c(Cl)c1Cl | – | inactive |
| CCC(C)N (stereo not given) | – | inactive |
| CCCCNS(=O)(=O)c1ccccc1 | – | inactive |
| Nc1ccc(C(=O)OCCCOC(=O)c2ccc(N)cc2)cc1 | – | inactive |
| CC1C(C)(C)C2=C(C(=O)CCC2)C1(C)C (stereo not given) | – | inactive |
| CC(C)COC(=O)CC(C(=O)OCC(C)C)S(=O)(=O)O (stereo not given) | – | inactive |
| C1CCSC1 | – | inactive |
| O=C(C=Cc1ccccc1)OCCc1ccccc1 | – | inactive |
| CCCCNC(=S)NCCCC | – | inactive |
